Active and inactive are the calls of the source. How the source made its calls: active means hit-call score of the fitted dose curve at least 0.9, where 1 is the maximum; inactive means score below 0.9.

Read-out in this assay: solute carrier (SLCO1B1), SLCO1B1 (gene 10599)
In words: LTEA_HepaRG_SLCO1B1: Life Technologies and Expression Analysis (LTEA) Assay for solute carrier (SLCO1B1) using HepaRG (AID 2283530). Conditions: mRNA level, 48 h; actives raise or lower the signal. The protocol: LTEA_HepaRG is a cell based, multiplexed-readout assay that uses HepaRG, a human liver cell line, with measurements taken at 48 hours after chemical dosing on a 96-well plate.LTEA_HepaRG_SLCO1B1 is one of 102 assay component(s) measured in the LTEA HepaRG cell culture assay. It is a marker of NR mediated transport.Data from the assay component LTEA_HepaRG_SLCO1B1 was analyzed into 1 endpoint. This assay endpoint, LTEA_HepaRG_SLCO1B1, was analyzed with bidirectional fitting relative to DMSO as the negative control and baseline of activity. Using a type of inducible reporter, measures of mRNA induction for gain or loss-of-signal activity can be used to understand regulation of transcription factor activity. To generalize the intended target to other relatable targets, this assay endpoint is annotated to the transporter intended target family, where the subfamily is organic anion transporter.
A total of 1060 chemcials from the ToxCast library were tested in eight-point concentration-response experiments. Cell culture and cytotoxicity assays were conducted at Thermo Fisher Scientific's Custom Services facility (Madison, WI). A single lot of human HepaRG cells (Thermo Fisher Scientific, Frederick, MD) was used for the cell culture experiments. 96-well format collagen type I coated plates of human HepaRG cells were prepared using established methods. Briefly, cryopreserved HepaRG cells were thawed, plated at a density of approximately 100,000 cells/well in HepaRG Thaw, Plate, and General Purpose media (HPRG770, Thermo Fisher Scientific), and incubated for 48 hours. 0.5% DMSO was selected as vehicle control to balance the requisite need of DMSO in HepaRG cultures to maintain differentiation (for example, baseline metabolism, proportions of hepatocytes vs. cholangiocytes), while enabling further hepatic receptor pathway activation (for example, PXR and CAR) in response to chemical exposure. 48 hours after plating, the culture medium was replaced with HepaRG Serum-Free Incudtion Media. Cells were exposed to each test chemical in duplicate and maintained in CO2 incubators for another 48 hours. Chemical plates were thawed to room temperature and 200x concentrations of treatment groups were prepared. 8-point conentration-reponse curves were made with the highest exposure at 100 uM, followed by half-log dilutions, all in 0.5% DMSO. Each test plate contained variouse controls, induction positive controls (1mM phenobarbital), cytotoxicity positive controls ([…] aflatoxin B1), vehicle controls (0.5% DMSO), and total lysis controls (0.5% DMSO). Cell morphology images were taken using an Essen IncuCyte FLR automated microscope, with six 96-well plates imaged in about 24 minutes. Images were captured and exported and JPEG files. Spent culture media was transfered to black-well plates for the LDH assay, and remaining media was sorted at -80 C for later use. Cells were treated with RLT buffer and frozen until shipped for gene expression analysis. Total RNA was isolated from the cell suspension in 75 uL of Buffer RLT (Qiagen, Germantown, MD 20874) by Quintiles/Expression Analysis (Durham, NC) using a custom isolation procedure. Total RNA from each plate well was transferred to a preamplification plate. Fluidigm's 96.96 Dynamic ArrayTM (Fluidigm, Amsterdam, the Netherlands) technology was used for gene expression analyses by quantitative reverse transcription polymerase chain reaction (qRT-PCR, performed by Quintiles/Expression Analysis, Durham, NC)89. Standard TaqManTM Assays (Applied Biosystems/ThermoFisher Scientific, Foster City, CA) were used to assess the expression of 93 genes selected based on their selectivity and sensitivity to important hepatic receptors known to be modulated by environmental chemicals; importance in human hepatocyte functionality; and hepatotoxicity. […]
For `[N-]=[N+]=[N-]`, the compound was called inactive.
For `Nc1ccc(Cl)cc1`, the result was inactive.
As for `CCN(CC)c1ccccc1`, the compound was called inactive.
The result for `CCOc1ccc(C(C)(C)COCc2cccc(Oc3ccccc3)c2)cc1` reads “inactive”; that for `CC(C)(C)OOC(C)(C)C`, “inactive”; that for `OCC1CO1` (stereo not given), “inactive”.
Regarding `CCCCN(CCCC)SN(C)C(=O)Oc1cccc2c1OC(C)(C)C2`, the result was inactive.
On to `Cc1ccc([N+](=O)[O-])cc1C`, for which the outcome was inactive.
Consider `Nc1ccc2ccccc2c1`, for which the compound was classed as inactive.
Regarding `CN(C)C(=O)Cl`, the result was inactive.
Consider `ClC1=C(Cl)C2(Cl)C3C(Cl)C(Cl)CC3C1(Cl)C2(Cl)Cl` (stereo not given), for which the outcome was inactive.
For `CCOP(=S)(OCC)SCSCC`, the outcome was inactive.
On to `COCCOCCO`, for which the result was inactive.
Consider `ClC(Cl)c1ccccc1`, for which the result was inactive.
In the case of `CC(C)(C)c1ccc(O)cc1`, the call was inactive.
For `O=P1(N(CCCl)CCCl)NCCCO1` (stereo not given), the outcome was inactive.
The result for `O=C(O)C(Cl)Cl` reads “inactive”; that for `CC(Cl)(Cl)C(=O)O`, “inactive”.
Regarding `CCOS(=O)(=O)OCC`, the call was inactive.
Turning to `CCCCCCCc1ccc(O)cc1`, the outcome was inactive.
Consider `c1ccc2c(c1)Nc1ccccc1S2`, for which the result was inactive.
In the case of `CCCN(CCC)c1c([N+](=O)[O-])cc(C(C)C)cc1[N+](=O)[O-]`, the compound was called inactive.
In the case of `CCC(C)(C)c1ccc(O)cc1`, the result was inactive.
The result for `O=C(O)C1C(C(=O)O)C2(Cl)C(Cl)=C(Cl)C1(Cl)C2(Cl)Cl` (stereo not given) reads “inactive”; that for `CCC1(c2ccccc2)C(=O)N=C(O)NC1=O` (stereo not given), “inactive”; that for `CCCCN(CCCC)N=O`, “inactive”.
With `c1nc[nH]n1`, the call was inactive.
The result for `Cc1ccc(O)cc1C` reads “inactive”; that for `CC(Cc1ccc(OCC(=O)O)cc1)NCC(O)c1csc(C(F)(F)F)n1` (stereo not given), “inactive”; that for `c1cc2c3c(cccc3c1)CC2`, “inactive”.
The result for `O=[N+]([O-])c1ccc(Cl)c(Cl)c1` reads “inactive”; that for `ClC(Cl)(Cl)c1ccccc1`, “inactive”.
The result for `CSC(C)(C)C=NO` reads “inactive”.
`CCCCc1ccccc1`: the result was inactive.
Regarding `Cc1cccc(N)c1`, the compound was classed as inactive.
Consider `O=[N+]([O-])c1ccccc1`, for which the compound was called inactive.
The result for `CCOC(=O)c1ccccc1C(=O)OCC` reads “inactive”.
On to `Nc1cc2c3c(c1)C(c1ccccc1)=N[C@@H](NC(=O)c1cccnc1)C(=O)N3CC2`, for which the outcome was inactive.
The result for `CCNc1nc(Cl)nc(NC(C)(C)C)n1` reads “inactive”.
Under `O=P(Oc1ccccc1)(Oc1ccccc1)Oc1ccccc1` stands “inactive”.
